This is part of a sample that, as a whole, favours compounds with a hit. Of some 83,000 tested, about 20% had one in any assay.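 Method: cells in 96-well plates; compound added at one concentration; 48 h incubation; percent growth measured; values under 10 scored active.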 Active and inactive are the calls of the source.
Columns and labels:
Assay in all cases: NCI-60 one-dose screen, 48 h (100 = growth as untreated, 0 = no growth, -100 = all killed)
Conditions in all cases: 10 µM unless noted
[1] = test system: DU-145 prostate
[2] = test system: K-562 leukemia
[3] = test system: MALME-3M melanoma
[4] = test system: MDA-MB-231 breast
[5] = test system: RXF 393 renal
[6] = test system: SF-268 CNS
[7] = test system: SF-295 CNS
[8] = test system: SF-539 CNS
[9] = test system: UACC-257 melanoma
[10] = test system: M14 melanoma
[11] = test system: HCT-15 colon
[12] = test system: HT29 colon
[13] = test system: SNB-75 CNS
[14] = test system: SNB-19 CNS
[15] = test system: U251 CNS
[16] = test system: PC-3 prostate
[17] = test system: SK-MEL-5 melanoma
[18] = test system: UACC-62 melanoma
[19] = test system: LOX IMVI melanoma
[20] = test system: SK-MEL-28 melanoma

Measured: growth

Fc1cc(-c2nnc3n2NC(=Nc2ccc(Cl)cc2)CS3)c(Cl)cc1Cl
inactive: [1] 97.8% | [2] 51.5% | [3] 105% | [4] 104% | [5] 89.8% | [6] 91.7% | [7] 81.5% | [8] 98.6% | [9] 92.5% | [10] 92.4% | [11] 97.3% | [12] 93.8% | [13] 71.7% | [14] 93.6% | [15] 94.9% | [16] 111% | [17] 88.9% | [18] 81.4% | [19] 86.5% | [20] 99%

COc1ccc(/C=N/Nc2cc(=O)[nH]c3ccc(Cl)cc23)cc1
inactive: [1] 64.7% | [2] 20.9% | [3] 46% | [4] 71.3% | [5] 85.6% | [6] 58.9% | [7] 72.6% | [8] 97.2% | [9] 81.7% | [10] 54.8% | [11] 39.5% | [13] 99% | [14] 85.8% | [15] 28.9% | [16] 59.1% | [17] 38.2% | [18] 77.3% | [19] 37.2% | [20] 87.2%
active: [12] 3.92%

COc1cccc(-c2nc(-c3ccc(NC(=O)OC(C)C)cc3)[nH]c2-c2ccnc(Br)c2)c1
active: [2] 6.01% | [5] -33.9% | [7] -35.6% | [11] 4.09% | [18] 9.86% | [19] 2.73%
inactive: [1] 36% | [3] 21.8% | [4] 37.3% | [6] 40.5% | [8] 10.5% | [9] 45.3% | [10] 29.9% | [12] 18.3% | [13] 23.6% | [14] 40.3% | [15] 32.7% | [16] 17.5% | [17] 21.9% | [20] 37.7%

CCOC(=O)c1[nH]c(C)c(C(=O)OCc2ccccc2C#N)c1C
active: [13] 0.16%
inactive: [1] 87.2% | [2] 25.6% | [3] 66.5% | [4] 73.9% | [5] 58.3% | [6] 72.9% | [7] 75.2% | [8] 16.2% | [9] 114% | [10] 58.9% | [11] 60.8% | [12] 35.1% | [14] 97.1% | [15] 50.9% | [16] 80.3% | [17] 60.3% | [18] 73.6% | [19] 63.1% | [20] 87.1%

COc1ccc(NC(=O)n2nc(/C=C\c3ccc(O)c(OC)c3)cc2/C=C\c2ccc(O)c(OC)c2)cc1
inactive: [1] 27.2% | [3] 51.9% | [4] 36.5% | [5] 23% | [6] 41.8% | [7] 51.6% | [9] 75.2% | [11] 13.2% | [12] 31.3% | [13] 32.6% | [14] 38.9% | [15] 26% | [16] 28.4% | [18] 25.5% | [19] 27.6% | [20] 34.5%
active: [2] 9.25% | [8] 6.72% | [10] 4.97% | [17] 9.04%

O=C(Nc1nc2ccc(F)cc2s1)c1cccnc1Nc1ccc(Cl)cc1Cl
active: [2] 4.08% | [3] -15.9% | [7] 4.3% | [12] 7.92% | [16] 3.63% | [17] -2.74%
inactive: [1] 30% | [4] 34.5% | [5] 44.4% | [6] 28.9% | [8] 43.1% | [9] 28.1% | [10] 37% | [11] 16.9% | [13] 34.7% | [14] 20.2% | [15] 15.8% | [18] 20.1% | [19] 32.5% | [20] 37.8%

CN1CCN(CC(=O)N2c3cccc4cccc(c34)N(C(=O)CN3CCN(C)CC3)C2c2cn(-c3ccccc3)nc2-c2cccc([N+](=O)[O-])c2)CC1
inactive: [1] 28.7% | [13] 65% | [14] 24.9% | [16] 22.6%
active: [2] -43.9% | [3] -86.7% | [4] -60.9% | [5] -19.1% | [6] 7.89% | [7] -67.1% | [8] -86.1% | [9] -75.9% | [10] -81.7% | [11] -13.6% | [12] -33.5% | [15] -64.4% | [17] -97.8% | [18] -83.6% | [19] -93.8% | [20] -89.5%

COc1cc(C(=O)c2cc(C)c3[nH]c4ccc(C)cc4c3c2C)cc(OC)c1OC
inactive: [2] 11.5% | [3] 34.3% | [4] 27.6% | [5] 36.8% | [6] 29.3% | [7] 11.7% | [9] 68.8% | [10] 23.7% | [12] 10.6% | [13] 39.7% | [14] 52.2% | [15] 19.2% | [16] 23.4% | [18] 62.7% | [19] 10.9% | [20] 57.1%
active: [1] 1.16% | [8] 0.519% | [11] 8.81% | [17] -42.3%

O=c1ccc(N=Nc2ccccc2)ccc1Cl
inactive: [1] 93.2% | [3] 55% | [6] 92.5% | [7] 69.6% | [8] 45.8% | [9] 74.6% | [10] 46.6% | [12] 27.5% | [13] 74.5% | [14] 81.8% | [15] 54.4% | [16] 56.2% | [17] 55.5% | [18] 55.7% | [20] 92.5%
active: [2] 0.344% | [4] -1.83% | [5] 6.49% | [11] 2.07% | [19] -77.1%

CCN(CC)CCNc1nc2ccccc2c2c(=O)c3cc(Cl)ccc3sc12
inactive: [1] 43% | [3] 88.4% | [5] 79.1% | [6] 62.1% | [7] 29.2% | [8] 67.2% | [9] 93.2% | [10] 31% | [11] 39.8% | [12] 18.3% | [13] 29.6% | [14] 69.5% | [15] 39.7% | [16] 56.7% | [17] 74.4% | [18] 65.4% | [20] 98.1%
active: [2] -25.5% | [4] -2.23% | [19] -58.8%

Cn1cc(-c2cc3ncnc(Nc4ccc(CC(=O)Nc5cc(C(C)(C)C)on5)cc4)c3s2)cn1
inactive: [1] 29.9% | [2] 11.1% | [3] 43.4% | [4] 34.4% | [5] 19.3% | [6] 31.6% | [7] 49.9% | [8] 15.7% | [9] 59.3% | [10] 21.1% | [11] 18.6% | [12] 27.4% | [13] 54% | [14] 86.1% | [15] 54.2% | [16] 47% | [17] 52.1% | [18] 30% | [19] 25.8% | [20] 44%

CS(=O)(=O)N(c1cc(-c2ccc3ncnc(Nc4ccc(F)c(Cl)c4)c3c2)cnc1Cl)S(C)(=O)=O
active: [3] 9.57% | [5] -6.35% | [13] -4.86%
inactive: [1] 47.3% | [2] 50.5% | [4] 44.3% | [6] 32.3% | [7] 34% | [8] 39.9% | [9] 38.8% | [10] 43.6% | [11] 29.5% | [12] 31.5% | [14] 50% | [15] 38.2% | [16] 34.8% | [17] 31.3% | [18] 10.3% | [19] 32.2% | [20] 23.5%

CCOC(=O)c1cn2ncnc(Oc3ccc(NC(=O)NCCN(CC)CC)c(Cl)c3)c2c1C
inactive: [1] 90.5% | [3] 22.3% | [4] 59.8% | [5] 41% | [6] 65% | [7] 92% | [8] 50.7% | [13] 89.1% | [14] 83.2% | [15] 65.2% | [16] 66.1% | [17] 46.6%
active: [2] -9.77% | [9] -41.7% | [10] -64.4% | [11] 3.71% | [12] 5.37% | [18] -8.89% | [19] -32.7% | [20] -77.4%

C/C=C(\C)C(=O)N[C@H]1[C@@H](OC(C)=O)C[C@]2(C)C3CC[C@@]4(C)C(CC[C@@H]4C(C)N(C)C)C3CCC2[C@H]1O (stereo not given in full)
inactive: [1] 87.4% | [2] 50.2% | [4] 78% | [5] 83.2% | [6] 42.7% | [7] 78.2% | [8] 37% | [12] 11.3% | [13] 60.3% | [14] 101% | [15] 68.7% | [16] 45% | [18] 13.6% | [19] 16.8%
active: [3] 7.93% | [9] 3.29% | [10] -32.7% | [11] 2.88% | [17] 5.99% | [20] -35.8%

— PubChem BioAssay (NCI)
